Values joined by “and” are separate entries in the source; they are usually repeats but may differ in a detail not shown here. Equal entries are not always repeated. Inconclusive results are not listed. Active and inactive are the calls of the source. Unless noted, the limit is not given here; nearly all actives have AC50 up to about 26 µM.

The nature of assay [1]: viability loss in pontine glioma line – cell-based, SU-DIPG-XXV, MIPE5.0, CellTiter-Glo, qHTS, dose response (AID 1347065).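 Also: cells exposed to compound for 48 hours before ATP readout.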 The following applies: CellTiter-Glo ATP luminescence.
Assay [2] is described as follows: SU-DIPG-VI glioma cell viability, MIPE4.0 library, CellTiter-Glo luminescence, qHTS (AID 1347066; cut-off not given, nearly all actives have AC50 up to about 30 µM;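 also: cells exposed to compound for 48 hours before readout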). The following applies: CellTiter-Glo ATP luminescence. For orientation: ATP-based viability assays read luminescence as a measure of living cells.
The nature of assay [3]: JHH-DIPG-1 glioma cell viability, MIPE5.0 library, CellTiter-Glo luminescence, qHTS (AID 1347067).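 Also: cells exposed to compound for 48 hours before readout.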 The following applies: JHH-DIPG-1 glioma viability, CellTiter-Glo ATP luminescence.
Assay [4] in a line: SU-DIPG-XXV glioma cell viability, MIPE5.0 library, qHTS (AID 1347068; cut-off not given, nearly all actives have IC50 up to about 30 µM;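 as to IC50: cells exposed to compound for 48 hours before viability readout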). (In general: In qHTS, concentration-response curves come from the screen itself.)
Assay [5] is described as follows: sensitizers of A549 cells to miR-34 induction, primary screen, imaging, A549 dox-inducible miR-34, nuclei and caspase counts (AID 1347080;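 active = compounds whose cell count with miR-34 switched on is under 0.7 times the count with it off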). The following applies: A549 miR-34 inducible, Hoechst nuclei count, 48 h.
A short description of assay [6]: survival rescue of mitochondrial mutant cells in low glucose, primary screen, MELAS cybrids, Rieske KO mouse fibroblasts, CellTiter-Glo (AID 1508586;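 active = mean z-score across replicates of 1.96 or higher in either the MELAS or the Rieske mutant cell line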;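 also: z relative to plate mean and SD of compound and empty wells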).
Assay [7] addresses NAD(+) hydrolase SARM1 (Homo sapiens) (UniProt Q6SZW1). As to the kind of experiment: SARM1 TIR NADase inhibitors, cell lysate, NAD-Glo luminescence (AID 1508614;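 active = compound whose remaining NAD level is above about 45 nM, limit read from the data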;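 also: higher remaining NAD means stronger inhibition of SARM1 NADase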). The following applies: SAM-TIR HEK293T lysate NADase, at 1 µM, stronger effect = higher value.
For assay [8], the target named is Mitogen-activated protein kinase 7 (Homo sapiens) (UniProt Q13164). The assay is described as follows: ERK5 transactivation activators in reporter cells, primary screen, cell-based, HTS (AID 1508626;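 active = luciferase signal above three times the same-plate solvent-only control wells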;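 also: luciferase driven by Gal4-ERK5 fusion binding five Gal4 sites before minimal TATA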). The following applies: HeLa Gal4-ERK5 transactivation, 18 h, at 5 µM, stronger effect = higher value.
Mitogen-activated protein kinase 7 (Homo sapiens), sequence (Q13164 whole entry, looked up, the tested form may be a part): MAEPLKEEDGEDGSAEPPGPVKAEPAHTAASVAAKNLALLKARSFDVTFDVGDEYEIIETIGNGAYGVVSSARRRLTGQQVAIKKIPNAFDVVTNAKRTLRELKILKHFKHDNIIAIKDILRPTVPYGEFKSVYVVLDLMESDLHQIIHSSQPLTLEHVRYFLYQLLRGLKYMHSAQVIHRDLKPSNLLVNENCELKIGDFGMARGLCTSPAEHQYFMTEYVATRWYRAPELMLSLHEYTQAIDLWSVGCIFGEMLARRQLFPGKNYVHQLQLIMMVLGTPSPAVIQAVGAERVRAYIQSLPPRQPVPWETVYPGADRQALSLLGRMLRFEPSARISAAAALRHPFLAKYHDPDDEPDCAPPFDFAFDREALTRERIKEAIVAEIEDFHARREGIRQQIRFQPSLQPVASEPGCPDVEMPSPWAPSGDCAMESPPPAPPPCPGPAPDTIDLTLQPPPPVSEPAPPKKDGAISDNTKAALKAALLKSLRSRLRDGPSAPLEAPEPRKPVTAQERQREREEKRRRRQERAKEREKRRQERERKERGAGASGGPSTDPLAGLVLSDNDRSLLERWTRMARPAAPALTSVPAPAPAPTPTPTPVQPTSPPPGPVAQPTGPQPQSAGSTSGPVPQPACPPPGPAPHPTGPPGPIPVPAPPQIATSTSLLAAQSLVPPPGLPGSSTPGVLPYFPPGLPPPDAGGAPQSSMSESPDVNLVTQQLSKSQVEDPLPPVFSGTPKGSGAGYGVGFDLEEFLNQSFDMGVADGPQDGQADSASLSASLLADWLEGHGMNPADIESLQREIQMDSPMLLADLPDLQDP
The nature of assay [9]: viability rescue of complex I mutant cybrids, primary screen, cell-based, galactose medium, ATP luminescence (AID 1645843;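 active = z-score of at least 1.8 in each of two replicates, scored against plate mean and spread of sample wells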;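 also: positive z means more ATP and so rescue of galactose-driven cybrid death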). The following applies: complex I mutant cybrid cells, 72 h, stronger effect = higher value.
Assay [10] can be described thus: modifiers of HSF1 nuclear foci, imaging, Selleck Cancer Library (AID 1347162; in the data active = plate-normalised HSF1 focus index below about 0.46). The following applies: human cells, at 10 µM; SSMD: measured here: HSF1 foci SSMD mean; cell count: measured here: cell number; plate-normalised HSF1 focus index: stronger effect = lower value.
Assay [11] is described as follows: phospholipid biosynthesis inhibitors in animal cells, primary screen, cell-based, LOPAC library, screen 4 (AID 1347384; call rule not given here). The following applies: phospholipid biosynthesis inhibition screen, at 10 µM.
Setting [12] is: stronger effect = lower value, cell number ratio, induced over uninduced.
[13] abbreviates: measured here: relative caspase fold change +Dox/-Dox.
Setting [14] is: measured here: total cells with miR-34 induction, stronger effect = lower value.
The mark [15] stands for this setting: measured here: total cells without miR-34 induction.
The mark [16] stands for this setting: MELAS cybrid survival, CellTiter-Glo 48 h, stronger effect = higher value.
[17] abbreviates: Rieske KO mouse fibroblast survival, CellTiter-Glo 72 h.

NAD(+) hydrolase SARM1 (Homo sapiens), sequence (Q6SZW1 whole entry, looked up, the tested form may be a part): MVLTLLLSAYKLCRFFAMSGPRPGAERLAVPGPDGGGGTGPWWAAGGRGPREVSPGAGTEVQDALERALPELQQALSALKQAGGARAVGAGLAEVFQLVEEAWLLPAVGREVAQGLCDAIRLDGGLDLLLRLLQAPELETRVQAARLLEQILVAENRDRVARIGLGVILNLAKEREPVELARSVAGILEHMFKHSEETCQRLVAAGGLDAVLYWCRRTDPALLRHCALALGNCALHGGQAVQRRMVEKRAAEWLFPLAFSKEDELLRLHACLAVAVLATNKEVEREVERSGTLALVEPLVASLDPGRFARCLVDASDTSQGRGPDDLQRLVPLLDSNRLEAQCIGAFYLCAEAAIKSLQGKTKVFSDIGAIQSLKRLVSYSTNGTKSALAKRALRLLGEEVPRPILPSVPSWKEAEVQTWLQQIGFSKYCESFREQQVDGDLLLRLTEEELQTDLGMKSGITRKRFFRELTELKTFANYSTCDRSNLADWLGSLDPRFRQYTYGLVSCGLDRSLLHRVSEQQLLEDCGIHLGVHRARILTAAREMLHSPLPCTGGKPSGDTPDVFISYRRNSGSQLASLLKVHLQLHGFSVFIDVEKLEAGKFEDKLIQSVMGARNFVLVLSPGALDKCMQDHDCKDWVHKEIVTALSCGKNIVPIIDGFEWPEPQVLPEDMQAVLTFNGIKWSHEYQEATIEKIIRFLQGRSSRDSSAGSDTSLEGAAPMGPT

`CC(=O)O[C@H]1C[C@@H]2CC[C@@H]3[C@H](CC[C@@]4(C)[C@H]3C[C@H]([N+]3(C)CCCCC3)[C@@H]4OC(C)=O)[C@@]2(C)C[C@@H]1N1CCCCC1`: the call in [1], in assay [2], in [3] and in assay [4] was inactive. Further, the fold change was 0.831 (inactive) in assay [5] (setting [12]) and 1.81 in assay [5] (setting [13]). For the same molecule, the cell count in [5] (setting [14]) was determined as 8710; in assay [5] (setting [15]), 10500. In addition, the z-score in assay [6] (setting [16]) was 0.144 (inactive) and 0.341 (inactive); in assay [6] (setting [17]), -0.264 and -0.536; in assay [9] it was 0.335 (inactive). Also, in assay [7], the remaining NAD is 10 nM (inactive). Also, the luciferase signal in assay [8] was 52 AU (inactive).

For the molecule `Cn1c(=O)c2c(ncn2CC(O)CO)n(C)c1=O` (configuration not stated), the call in assay [1], in assay [2], in assay [3] and in assay [4] was inactive. Besides, the fold change was 0.891 (inactive) and 0.954 (inactive) and 0.903 (inactive) in assay [5] (setting [12]); 1.59 and 0.805 and 1.72 in [5] (setting [13]). The cell count in [5] (setting [14]) is 9080 and 7480 and 11300; in assay [5] (setting [15]), 10200 and 7830 and 12600. Also, the z-score is -0.421 (inactive) and 0.782 (inactive) in assay [6] (setting [16]); 0.428 and -0.0518 in assay [6] (setting [17]). In addition, the remaining NAD in [7] was 10 nM (inactive). In [8], the luciferase signal was 20 AU (inactive).

Take `C#C[C@]1(O)CC[C@H]2[C@@H]3CCc4cc(OC)ccc4[C@H]3CC[C@@]21C`: the call in assay [1], in [2], in [3] and in assay [4] was inactive. In addition, the fold change was 0.882 (inactive) in assay [5] (setting [12]) and 0.717 in assay [5] (setting [13]). The values for the cell count in assay [5] (setting [14]) and in assay [5] (setting [15]) were 9180 and 10400, respectively. The z-score in [6] (setting [16]) was 1.7 (inactive); in assay [6] (setting [17]) it was 0.807. Further, the remaining NAD in [7] is 10 nM (inactive). Moreover, the luciferase signal in assay [8] is 80 AU (inactive).

As for `COCCCOc1cc(C[C@@H](C[C@H](N)[C@@H](O)C[C@H](C(=O)NCC(C)(C)C(N)=O)C(C)C)C(C)C)ccc1OC`, the outcome in [1], in assay [2], in assay [3] and in [4] was inactive. In addition, the results for the fold change in assay [5] (setting [12]) and in assay [5] (setting [13]) were 0.948 (inactive) and 0.866, respectively. The values for the cell count in assay [5] (setting [14]) and in assay [5] (setting [15]) were 8860 and 9350, respectively. The remaining NAD in assay [7] is 10 nM (inactive). Further, in assay [8], the luciferase signal was 68 AU (inactive).

Turning to `CC(=O)[C@]1(O)Cc2c(O)c3c(c(O)c2[C@@H](O[C@H]2C[C@H](N)[C@H](O)[C@H](C)O2)C1)C(=O)c1ccccc1C3=O`, the AC50 (usually the concentration giving half of the maximal activity seen) in [1] was 5.25 µM (active); in [2], 13.2 µM (active); in assay [3] it was 4.68 µM (active). In addition, the IC50 (in general, the point on the concentration scale where inhibition reaches its midpoint) in assay [4] is 23.5 µM (active). The fold change was 1.18 (inactive) and 1.09 (inactive) in [5] (setting [12]); 0.974 and 1.09 in assay [5] (setting [13]). The cell count is 743 and 2700 in assay [5] (setting [14]); 630 and 2460 in [5] (setting [15]); 5180 in assay [10]. Also, the SSMD in assay [10] was -18.6. The plate-normalised HSF1 focus index in [10] is 0.0445 (active). The outcome in [11] was inactive. In addition, the z-score is 2.62 (active) in assay [6] (setting [16]); -0.996 in assay [6] (setting [17]); -1.04 (inactive) and -2.14 (inactive) in [9].
